Reference: paper PMC12548414
The whole screen tested about 1,600 compounds, of which about 20 (1%) showed an effect of 50% or more. Shown is part of a subset that was picked to be rich in strong results.

Test system: T1, E. coli pLC1021 (luc-trpAt trans-translation reporter)
T1 construct: pLC1021 luc-trpAt reporter strain
Design: species or system Escherichia coli pLC1021; luc-trpAt non-stop luciferase reporter; luminescence rises when trans-translation is inhibited; normalized to KKL-35 and DMSO
Settings: reporter signal, KKL-35 = 100%; rise means trans-translation inhibition; 2 h, 20 µM
Procedure: The luciferase screen was performed as previously described ([16]). […] 48 µL of cells was transferred to white 96-well plates, and 2 µL DMSO or 20 µM compound, or 20 µM KKL-35 was added. Plates were sealed with adhesive film, vortexed gently to mix, and incubated at room temperature for 2 h. 50 µL Bright-Glo reagent (Promega, Madison, WI) was added to each well, and the plates were sealed with adhesive film, vortexed vigorously, and incubated for an additional 10 min at room temperature. Luminescence was measured at 560 nm using a SpectraMax i3 microplate reader and readings for each plate were normalized to the average of three KKL-35-treated wells (positive control) and three DMSO-treated wells (negative control) within the plate to correct for plate-to-plate and day-to-day variations. Results from at least two biological repeats were averaged, and GraphPad Prism was used to plot the data. We screened a library of 1,601 anti-tubercular small molecules for their ability to inhibit trans-translation using a luciferase reporter in Escherichia coli. In this luc-trpAt reporter, the firefly luciferase gene has a trpA transcriptional terminator before the stop codon, such that luciferase is translated from a non-stop mRNA ([16]). When trans-translation is active, the luciferase will be tagged and degraded, but when trans-translation is inhibited, active luciferase will accumulate, resulting in a luminescent signal when luciferin is added. Luciferase activity was measured after growth in the presence of compounds from the library at 20 µM, using the known trans-translation inhibitor KKL-35 as a positive control (Fig. 1A) ([16], [17]). Compounds with activity one standard deviation above the median were scored as positive (Fig. S1 and Table S1).

Compound	% activation
COc1cccc(-c2cc(CC3(O)CCN(Cc4[nH]c5ccc(C)cc5c4C)CC3)on2)c1 [KKL-0315]	0%
Cc1ccc(NCCC(=O)c2ccc([N+](=O)[O-])cc2)cc1C [KKL-0401]	14%
Cc1ccc(CN(CCCn2ccnc2)Cc2cccc(Cl)c2Cl)o1 [KKL-1195]	17%
Brc1cncc(-c2cc(NCCCn3ccnc3)nc(-c3ccccc3)n2)c1 [KKL-1784]	0%
Cc1ccc2nc(C(F)(F)F)c(C(=O)NCc3cc(Cl)cc(Cl)c3)n2c1 [KKL-1785]	16%
CCCN=C1C(=O)c2ccccc2C(O)=C1N(C(C)=O)c1cccc(F)c1 [KKL-0978]	0%
CN1CCN(c2cc(-c3ccncc3)nc(-c3ccccc3)n2)CC1 [KKL-1795]	237%
CCCCCn1c(=O)c(C(=O)Nc2nc3ccccc3[nH]2)c(O)c2ccccc21 [KKL-1004]	7%
CC(C)(C)c1cc(Cl)ccc1OCCCCn1ccnc1 [KKL-1305]	5%
COc1ccc(N=c2cc(-c3ccc(O)cc3)oc3ccccc23)cc1 [KKL-0846]	0%
O=C(CC12CC3CC(CC(C3)C1)C2)Nc1cccc(C(F)(F)F)c1 [KKL-1282]	0%
COc1ccccc1C1(O)CCN(Cc2cnn(-c3ccc(C)cc3)c2)CC1 [KKL-0553]	7%
CC(C)c1noc(N2CCC(C(C)Oc3cnc(-c4ccc(S(C)(=O)=O)c(F)c4)cn3)CC2)n1 (stereo not shown) [KKL-1810]	0%
C#CCOc1cccc(CN2CCn3cccc3C2CC)c1 (stereo not shown) [KKL-0516]	0%
CCOc1ccc(NC(=O)CSc2nc3ccc([N+](=O)[O-])cc3s2)cc1 [KKL-1417]	0%
COC(=O)COc1ccc(NC(=O)c2ccccc2Br)cc1 [KKL-1572]	0%
O=C(Nc1ccc(Cl)cc1)Nc1ccc(F)c(F)c1 [KKL-1350]	0%
COc1cc2cc(-c3nc4ccccc4[nH]3)c(N)nc2cc1OC [KKL-0395]	22%
O=C(NCCCn1ccnc1)c1cccnc1Nc1cccc(C(F)(F)F)c1 [KKL-0554]	15%
Cc1ccc(C(=O)NCCC2=CCCCC2)cc1Br [KKL-1393]	0%
NC1CCc2nc(-c3ccncc3)nc(Nc3cccc(C(F)(F)F)c3)c2C1 (stereo not shown) [KKL-0541]	802%
COc1ccc2[nH]c(CNCCc3nc4cc(Cl)ccc4[nH]3)cc2c1 [KKL-1215]	0%

Compound	% activation
CN1CCN(c2cc(-c3ccc(F)cc3)nc(-c3ccncc3)n2)CC1 [KKL-1844]	0%
COc1ccc(-c2cc(=O)c3cc(OCC(=O)OC(C)C)ccc3o2)cc1 [KKL-1864]	2%
Cc1cc(Cl)ccc1NC(=O)CCc1ccc(S(=O)(=O)NC(C)C)cc1 [KKL-1581]	0%
CCC(OC(C)=O)c1ccc(OC(C)=O)c(OC)c1 (stereo not shown) [KKL-0758]	7%
CC(C)(C)c1ccc(C(=O)NC(=S)N2CCCC2)cc1 [KKL-1436]	12%
COc1ccccc1N1C(=O)c2cccc3cc([N+](=O)[O-])cc(c23)C1=O [KKL-1508]	0%
CCC(C)c1ccc(O)c(NC(=S)NC(=O)c2cncc(Br)c2)c1 (stereo not shown) [KKL-0711]	3%
Cc1nn(-c2ccc(F)cc2)c2nc(O)c(CNCc3ccccc3F)cc12 [KKL-0342]	0%
O=C(CNCCN1CCOCC1)Nc1sc2c(c1C(=O)Nc1ccccc1)CCC2 [KKL-1074]	2%
N#Cc1cccc(-c2ccc(NCC3CCC(CN(C(=O)O)c4cccnn4)CC3)nc2)c1 (stereo not shown) [KKL-1855]	0%
Cc1ccccc1OCCCON1C(=N)N=C(N)NC1(C)C [KKL-1698]	11%
Cc1sc2nc(C(C)C)n(C3CCN(C(=O)c4ccncc4)CC3)c(=O)c2c1C [KKL-0464]	14%
c1cn(CCCNc2nncc(-c3ccc(C4CCCCC4)cc3)n2)cn1 [KKL-1171]	8%
Nc1nc(N)c2c(Sc3ccc4ccccc4c3)cccc2n1 [KKL-1710]	0%
CSc1ccc(-c2nnc(NC(=O)c3ccc(Cl)s3)o2)cc1 [KKL-1706]	50%
N#Cc1cc2c(ccc3ccccc32)oc1=O [KKL-1386]	0%
CCc1c(C)c2ccc(OCC(=O)OC)c(C)c2oc1=O [KKL-1278]	0%
Cc1cc(C)c(-n2cccn2)c(CN(CCCn2ccnc2)Cc2ccc(F)cc2)c1 [KKL-1032]	8%
Clc1ccc(OCCCCCn2ccnc2)c(Cl)c1 [KKL-0421]	0%
N#CCc1ccc(NC(=O)/C=C/c2ccc([N+](=O)[O-])o2)cc1 [KKL-1204]	0%
Cc1cc(CN2CCC(O)(c3ccccc3)C2)ccc1N1CCCC1 (stereo not shown) [KKL-0330]	0%
COC(=O)[C@@H](NC(=O)c1cc(COc2c(F)cccc2F)on1)c1ccccc1 [KKL-0496]	8%

Compound	% activation
NC1CCc2nc(-c3ccncc3)nc(Nc3ccc(Cl)cc3)c2C1 (stereo not shown) [KKL-0326]	797%
Cc1c(C(=O)Oc2cccc3cccnc23)cccc1[N+](=O)[O-] [KKL-0952]	8%
CCCCc1ccc(C(=O)Nc2nccc3ccccc23)nc1 [KKL-1763]	50%
O=C(c1ccc(Cl)cc1)c1ccc(CSc2nnc(-c3ccccc3)o2)o1 [KKL-1212]	0%
O=C(C=Cc1cccs1)N1CCN(Cc2ccc(Br)s2)CC1 [KKL-1861]	0%
Clc1nnc(N2CCCC2)c2ccccc12 [KKL-1738]	0%
CC1CN(c2ccc([N+](=O)[O-])cc2)CCN1C(=O)c1cccc(Br)c1 (stereo not shown) [KKL-1355]	0%
Cc1ccc(Nc2c(-c3ccccn3)nc3ccc(C)cn23)cc1 [KKL-1199]	4%
Cc1cc(NCc2ccccn2)n2ncc(-c3ccccc3)c2n1 [KKL-0947]	0%
COc1ccccc1CN1CCCCC1C(=O)Nc1ccc(-n2cccn2)cc1 (stereo not shown) [KKL-0494]	3%
CCOC(=O)COc1ccc(C(=O)Nc2ccc(F)cc2)cc1 [KKL-0783]	0%
Cc1ccc(C2(O)CCN(CCNC(=O)c3oc4ccccc4c3C)CC2)cc1 [KKL-0340]	1%
Cc1nn(-c2ccccc2)c2c1C(c1ccc(O)c(O)c1)N1C(=N2)C(Nc2ccccc2)=Nc2ccccc21 (stereo not shown) [KKL-0996]	0%
Oc1c(CN2CCc3ccccc3C2)cc(Cl)c2cccnc12 [KKL-0391]	42%
O=C(CSc1ccccc1)Nc1ccc(-c2nc3ccccc3c(=O)o2)cc1 [KKL-0595]	1%
O=C(C=Cc1ccco1)N1CCN(Cc2ccc3c(c2)OCO3)CC1 [KKL-1821]	0%
COc1ccc(CCN=C(S)N2CCN(C/C=C/c3ccccc3)CC2)cc1OC [KKL-1528]	2%
Cc1ccc2[nH]c(C3CCCNC3)c(-c3ccncc3)c2c1 (stereo not shown) [KKL-1820]	14%
Cc1nc(-c2ccccc2Br)cc([C@H]2CN3CC[C@H]2C[C@@H]3CNC(=O)c2ccc(C(C)(C)C)cc2)n1 [KKL-1598]	0%
COc1ccc(O)c(CN2CCCC(N3CCN(c4cccc(C(F)(F)F)c4)CC3)C2)c1 (stereo not shown) [KKL-0660]	1%
CC(C)(C)c1ccc(C(=O)Nc2ccc(NC(=S)NC(=O)c3cccs3)cc2)cc1 [KKL-0310]	0%
COC(=O)c1cccc(NC(=S)NC[C@H]2C[C@@H]3CCN2C[C@@H]3c2cc(-c3ccc4ccccc4c3)nn2C)c1 [KKL-1596]	71%

Compound	% activation
Cc1ccc(Cl)cc1N=C1C=C(NS(=O)(=O)c2cccs2)c2ccccc2C1=O [KKL-1115]	0%
Cn1cc(CCNC(=O)Nc2ccc(N3CCCCC3)nc2)cn1 [KKL-1828]	0%
Cc1nc(C2CCNCC2)ncc1-c1nc(N2CCCCCC2)ncc1-c1ccc(F)cc1 [KKL-0335]	0%
Nc1cccnc1Nc1ccc(C(F)(F)F)cc1 [KKL-1711]	4%
c1ccc(-c2nn(-c3ccccc3)cc2CNC2CCCc3c2cnn3-c2ccccn2)cc1 (stereo not shown) [KKL-1169]	0%
Cc1ccc(-c2cc(C(=O)N3CCCC(N4CCN(c5ccccc5C)CC4)C3)[nH]n2)s1 (stereo not shown) [KKL-0485]	0%
O=C(NCc1cnn(-c2cccc(F)c2)c1)c1cc(COc2cccc3cccnc23)on1 [KKL-0634]	2%
c1cnc(N2CCN(c3nncc(-c4ccc(C5CCCCC5)cc4)n3)CC2)cn1 [KKL-0667]	0%
CSc1nc2nc3c(c(O)n2n1)CCCC3 [KKL-1033]	0%
COC(=O)[C@@H]1Cc2c([nH]c3ccccc23)[C@H]2C[C@@H](NC(C)C)C[C@@H](c3cccc(Cl)c3)N21 [KKL-1594]	1%
FC(F)(F)c1nnc2ccc(Sc3nnc(-c4ccco4)o3)nn12 [KKL-1754]	1%
CC(C)(C)c1cc(NCCCn2ccnc2)n2ncc(-c3ccc(Cl)cc3)c2n1 [KKL-1011]	9%
CSc1ncc(CN2CCCC(C(=O)c3ccc(-c4ccccc4)c(F)c3)C2)cn1 (stereo not shown) [KKL-0344]	0%
Cc1ccc(NC(=O)C(Cl)Cl)cc1[N+](=O)[O-] [KKL-1373]	4%
CCOC(=O)c1ccc(NC(=O)c2ccc(C)s2)cc1 [KKL-0584]	0%
CN(Cc1ccc(Cl)cc1)C(=O)CCc1nc2ccccc2oc1=O [KKL-1749]	0%
CCCOC(=O)c1ccc(NC(=S)NC(=O)c2ccc(Cl)cc2)cc1 [KKL-0761]	3%
O=C(Nc1nccs1)c1ccc(CSc2ccccc2)o1 [KKL-0586]	0%
CCCc1ccc2oc(C(=O)NCCc3ccc(O)cc3)c(C)c2c1 [KKL-1185]	2%
O=C(Nc1ccc(-c2nc3ccccc3c(=O)o2)cc1)c1ccccc1I [KKL-1501]	2%
O=C(Nc1ccc2c(c1)OCCO2)c1cccc2nc3ccccc3nc12 [KKL-0843]	0%
O=C(Nc1ccc(Oc2cccnc2)cc1)C1Oc2ccccc2O1 [KKL-0696]	0%
